# Screening data as filed in PubChem BioAssay.
# Rango release inh: inhibitors of RanGTP-induced Rango-importin beta complex dissociation. O95149+P62826. Potency, µM (titrated, usually from 46.1 µM), inactives show top-dose activity change, negative = inhibition. Biochemical FRET Rango-importin beta, RanGTP-induced dissociation. AID 540253. hit rate 0.071% among 340,000; also: potency is read from the fitted curve at half-maximal effect; % of control where 0% means no effect; nearly all actives have a fitted effect of over 45% in size
#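 Quantitative HTS using a FRET biosensor: 0.1 uM Rango, 0.25 uM importin beta, 0.6 uM Ran, 2 mM GTP, 0.2 uM RCC1 final, PBS with DTT, Tween-20 and BSA. Post-read taken 45 min after Ran addition.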
# MBNL1-CUG inh: MBNL1-poly(CUG) RNA binding inhibition. Q9NR56. TR-FRET MBNL1-His/biotin-(CUG)12 binding, 665/545 ratio. Potency, µM (series often up to 57.5 µM), without a hit: at the top dose activity change, negative = inhibition, most hits filed as inhibitors. hit rate 0.036% among 280,000. AID 2675; active = well fitted inhibition curve with a large enough effect in the signal ratio, with a control signal flat, not every such curve was filed as active; inconclusive = small, poorly fitted or top-dose-only effect, or effect the other way, or a change in a side signal; inactive = no such curve, though single readings can be large or run the other way; the % refers to the signal ratio; also: potency is read from the fitted curve at half-maximal effect; % is scaled to controls: 0 for no effect and ±100 for the full control effect
# Target sequence (Q9NR56 whole entry, looked up): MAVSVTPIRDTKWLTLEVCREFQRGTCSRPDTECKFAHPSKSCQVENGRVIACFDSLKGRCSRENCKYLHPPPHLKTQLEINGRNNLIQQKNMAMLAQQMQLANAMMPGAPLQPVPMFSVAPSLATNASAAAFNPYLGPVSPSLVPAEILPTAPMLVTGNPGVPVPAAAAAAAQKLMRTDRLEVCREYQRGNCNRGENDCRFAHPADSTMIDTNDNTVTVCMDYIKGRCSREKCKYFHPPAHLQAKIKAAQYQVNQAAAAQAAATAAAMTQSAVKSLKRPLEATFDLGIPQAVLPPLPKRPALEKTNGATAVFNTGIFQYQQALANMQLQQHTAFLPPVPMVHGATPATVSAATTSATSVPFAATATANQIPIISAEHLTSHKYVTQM
#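 MBNL1-His + Biotin-(CUG)12, cpd titration 92 nM–58 uM; Tb anti-His Ab 0.055 ng/ul, SA-XL665 5 nM (final); 60 min RT; ratiometric 665/545 nm, Ex 340 nm; normalized to buffer and full-complex controls.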
# ClpP mod: qHTS Assay for Activators of ClpP | ATP-dependent Clp protease proteolytic subunit (Bacillus subtilis (strain 168)), P80244 | purified B. subtilis ClpP, FRET peptide cleavage, 20 min | Potency, µM (doses to about 57.5 µM), without a hit: top-dose activity change, negative = active | hit rate 1.9% among 340,000 | AID 651965, 2013; active = well fitted falling curve with a large enough effect; inconclusive = small, poorly fitted or top-dose-only effect; inactive = no such curve, though single readings can be large or run the other way; also: potency is read from the fitted curve at half-maximal effect; the source files actives as falling curves though it sought activators and does not explain the sign; nearly all actives have a fitted effect of over 65% in size
# Target sequence (P80244 whole entry, looked up): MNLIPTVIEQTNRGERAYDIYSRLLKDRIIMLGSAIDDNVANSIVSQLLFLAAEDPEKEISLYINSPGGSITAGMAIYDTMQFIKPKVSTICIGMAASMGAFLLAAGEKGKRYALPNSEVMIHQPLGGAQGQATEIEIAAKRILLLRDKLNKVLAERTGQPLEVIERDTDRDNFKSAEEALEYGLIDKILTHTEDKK
#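 FRET quenching reversal measured ClpP activation: 10 microg/mL B. subtilis ClpP at pH 8 with the FRET-FV decapeptide, read at 430 nm after 320 nm excitation. The 20-min minus 0-min signal was scaled between DMSO/no-enzyme wells and ADEP (5.8 microM final).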
# Rango-impB inh: prevents formation of the Rango-importin beta complex. Rango CFP/YFP FRET sensor + importin beta, 45 min. AID 540263. hit rate 0.031% among 340,000. Potency, µM (titrated, usually from 92.2 µM), inactives show at the highest dose inhibition of complex formation;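 also: potency is read from the fitted curve at half-maximal effect; 0% = DMSO wells and 100% = buffer wells lacking importin beta; nearly all actives have a fitted effect of over 15% in size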
#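 FRET biosensor Rango (snurportin 1 IBB between N-terminal EYFP and C-terminal Cerulean), 50 nM in PBS/1 mM DTT/0.02% Tween-20/0.1% BSA, preincubated 5 min RT with compound; 0.125 microM importin beta added, 45 min RT, CFP/YFP FRET ratio read.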
# CBFb RUNX1 block: inhibitors of human CBF-beta and RUNX1 interaction; Q01196+Q13951; AlphaScreen CBFb-His/RUNX1-biotin binding, biochemical; Potency, µM (highest dose often 59.8 µM), inactives show at the top dose activity, negative = inhibition, most hits filed as inhibitors; 230,000 tested, under 10 active; AID 1477; active = well fitted curve in the direction sought with a large enough effect; inconclusive = small, poorly fitted or top-dose-only effect, or effect the other way, or another doubt; inactive = no such curve, though single readings can be large or run the other way; also: % of control where 0% means no effect
#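 Interaction loss through any mechanism counts as activity. Pre-formed complex of His-CBF-beta and biotin-RUNX1 (30 nM apiece) is incubated with compound 15 min, then with 50 ng nickel and 50 ng streptavidin beads for 90 min before AlphaScreen detection.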
# Active calls of the source: *; ? = inconclusive; nt = not tested or not shown. The sample as a whole holds a higher share of hits than the screen did. Unless noted, calls follow the shape of the full dose curve.
SMILES,Rango release inh,MBNL1-CUG inh,ClpP mod,Rango-impB inh,CBFb RUNX1 block
CC(C)(C)c1csc(NC(=O)c2ccccc2O)n1,-13.4%,1.9%,-2.0%,2.0%,nt
COc1ccc2oc(C(=O)OC(C)C(=O)N3CCC(C)CC3)c(C)c2c1 (stereo unspecified),38.4%,nt,25.1µM*,1.6%,nt
CC(=O)N(c1ccc(Cl)cc1)c1nc(C)cc(C)c1C#N,-14.4%,18.9%,nt,-1.6%,7.4%
CCc1cc2c3c(c(=O)oc2cc1OC)CCCC3,-8.1%,-9.5%,35.5µM*,0.2%,15.6%
COc1ccc(NC(=O)CCCC(=O)c2ccccc2)c(OC)c1,10.2%,8.2%,2.0%,-0.7%,nt
c1ccc(CN2CCC(N3CCC(N4CCCCCC4)CC3)CC2)cc1,10.0%,0.6%,-0.1%,1.7%,nt
Cc1c(S(=O)(=O)N(C)C2CCCCC2)c(=O)n(C)c(=O)n1C,-0.9%,nt,12.6µM*,1.6%,nt
Cc1ccc(Cl)cc1NC(=O)CSC1=Nc2ccccc2C2=NC(Cc3ccccc3)C(=O)N12 (stereo unspecified),nt,nt,4.1%,nt,nt
O=C(c1cc(-c2ccccc2O)on1)N1CCCCC1,nt,nt,0.2%,nt,nt
Cc1cn2c(=O)c(S(=O)(=O)NCc3ccc(F)cc3)c(C)nc2s1,nt,nt,31.6µM*,nt,nt
Cc1nc(NCc2ccccc2)c2nc(-c3ccccc3)n(CCCN(C)C)c2n1,nt,nt,nt,nt,4.0%
CC1(C)CC(=O)c2sc(NC(=O)CN3CCCCC3)nc2C1,7.0%,-3.0%,15.8µM*,5.8%,6.9%
Cc1c(Cl)cccc1NC(=O)CSc1nc(=O)n(CCCN2CCOCC2)c2c1CCC2,0.3%,nt,20µM*,2.4%,nt
COc1ccc(CCNC(=O)CCc2c(C)nc3cc(-c4ccc(Cl)cc4)nn3c2C)c(OC)c1,nt,nt,-16.4%,nt,nt
Cc1ccc(S(=O)(=O)c2c(C)nn(C(C)(C)C)c2OC(=O)C2CCCC2)cc1,36.2%,-1.5%,-0.6%,3.0%,12.9%
Cc1cccc(-n2c(C)nc3cc(C(=O)NCCC4=CCCCC4)ccc32)c1,nt,nt,-0.8%,nt,nt
CC(C)(Oc1ccc(Cl)cc1)C(=O)Nc1ccc2oc(-c3ccncc3)nc2c1,-11.6%,-1.8%,28.2µM*,0.4%,5.9%
Cc1cccc(-n2cc(-c3ccccc3)c3c(N4CCC(C)CC4)ncnc32)c1,nt,nt,28.2µM*,nt,nt
Cc1cc(N2CCCCCC2)nc2ccc(F)cc12,?,nt,28.2µM*,?,nt
CCCn1c2c(c(O)c(C(=O)NC)c1=O)CCCC2,26.7%,1.1%,-21.4%,6.5%,-2.5%
CC1=C(C(=O)Nc2ccccc2)C(c2ccc3c(c2)OCO3)C2=C(CCCC2=O)N1 (stereo unspecified),-13.8%,-10.0%,-26.4%,?,?
O=C(O)c1ccccc1C1=Nc2ccc(O)cc2Oc2cc(O)ccc21,?,2.4%,14.1µM*,?,0.0%
COc1ccc(N=c2nc(-c3ccccc3)n(-c3ccc(C)cc3)s2)cc1,nt,nt,-1.2%,nt,nt
CCOC(=O)N1CCN(C(=S)Nc2ccc3nc(N4CCN(CC)CC4)cc(C)c3c2)CC1,-1.3%,nt,15.8µM*,-2.3%,0.1%
CSc1ncc2c(n1)-c1ccccc1N(Cc1ccc(F)cc1)S2(=O)=O,nt,nt,-1.1%,nt,nt
O=C(Cn1ccc2ccccc2c1=O)NCCC(=O)Nc1cccc(Cl)c1,0.9%,0.6%,17.8µM*,?,nt
CCN1CCN(C(=S)Nc2ccc3nc(N4CCN(CC)CC4)cc(C)c3c2)CC1,-9.6%,nt,?,-2.7%,4.9%
CC(C)(C)CC(C)(C)N=C1Nc2ccc(Cl)cc2NC12C[C@H]1CCC(=O)N3CC[C@@H](C2)[C@@H]13 (stereo partly specified),nt,nt,2.2%,nt,nt
O=C(O)/C(=C\c1ccc(Cl)c([N+](=O)[O-])c1)c1ccc(S(=O)(=O)N2CCCCC2)s1,0.7%,-0.2%,28.2µM*,-0.3%,2.3%
O=C(NCc1ccco1)/C(=C/C=C/c1ccccc1)NC(=O)c1ccco1,4.2%,?,-0.6%,-0.4%,1.4%
